High-throughput results (PubChem)
LASV entry inh: qHTS for Inhibitors of binding or entry into cells for Lassa Virus. Lassa virus pseudotype entry inhibition, cell reporter. Potency, µM (titrated, usually from 37.9 µM), usual class: inhibitors. 300,000 compounds, 1.2% hits; calls by dose curve; tested in HEK293 cells; further: nearly all actives have a fitted effect of over 50% in size
HCMV antiviral: qHTS Assay for inhibitors of the human cytomegalovirus (HCMV). 410,000 compounds, 4.5% hits. HFF cells, HCMV-luciferase reporter, 72 h; stronger effect = lower value. AID 1259415, 2018. activity change, negative = inhibition, % at 57.5 µM; in the data active means activity change below about -60%; inconclusive means no clear call, values can overlap the other calls; inactive means above about -39%
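Steps: HFFs plated, 16 h 37C; compounds added; HCMV-luciferase added to MOI 1 PFU/cell; 72 h 37C; OneGlo reagent, 5 min room temperature; luminescence read, normalized to controls.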
FMDV inh: High Throughput Screening for Foot and Mouth Disease Virus Antivirals | FMDV antiviral cell-based qHTS | Potency, µM (doses to about 57.9 µM), actives largely listed as inhibitors | AID 1159524, 2015 | 410,000 compounds, 1.2% hits; calls by dose curve; tested in HEK293T cells; further: read-out not given here; nearly all actives have a fitted effect of over 45% in size
MARV entry inh: qHTS for inhibitors of binding or entry into cells for Marburg Virus. 300,000 compounds, 1.8% hits. Marburg virus pseudotyped entry inhibition, cell reporter. Potency, µM (series often up to 37.8 µM), usual class: inhibitors. AID 540276, 2011; calls by dose curve; tested in HEK293 cells
HCV inhibitor: qHTS Assay for Inhibitors of Hepatitis C Virus (HCV); Huh7.5.1 HCVcc-Cre infection, luciferase reporter, 44 h; Potency, µM (series often up to 41.8 µM), usual class: inhibitors; 340,000 compounds, 3.4% hits; active means well fitted inhibition curve with a large enough effect; inconclusive means small, poorly fitted or top-dose-only effect, or another doubt; inactive means no such curve, though single readings can be large or run the other way
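Antiviral activity was scored by luciferase reporter output from cells infected with HCVcc-Cre (~0.5 moi) in presence of compound, 44 h infection period, cells seeded 1,000/well 4 h prior.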
Hits are given with their value; n = inactive; u = inconclusive; x = no result shown; ! = not confirmed by another sample. Compounds with a hit are over-represented: about 7.9% of the library has one in this group of screens.

SMILES	LASV entry inh	HCMV antiviral	FMDV inh	MARV entry inh	HCV inhibitor
Cc1cccc(-c2cc3nc4c(c(N5CCOCC5)n3n2)CCCC4)c1	u	n	n	u	u
Cc1ccc(Cn2ccc(NC(=O)c3nn(C)cc3[N+](=O)[O-])n2)cc1	n	-77	n	u	u
O=C1NC(=O)N(c2ccccc2)C(=O)/C1=C/C=C/c1ccco1	x	-100.2	u	x	u
O=C(Nc1ccccc1N1CCCC1)C1CCN(S(=O)(=O)c2ccccc2C(F)(F)F)CC1	n	n	n	u	u
CCn1cc([N+](=O)[O-])c(C(=O)Nc2nc3ccc(OC)cc3s2)n1	x	-89	n	x	u
Cn1c(=O)c2c(c3ccccc31)OC(=O)CC2c1ccc(C(F)(F)F)cc1 (stereo not drawn)	n	n	n	n	x
Cc1ccc(CNC(=O)C2CCN(Cc3nc(-c4ccccc4C)oc3C)CC2)cc1	n	n	u	n	x
Cc1ccc(-c2csc3nnc(SCC(=O)NCc4ccc5c(c4)OCO5)n23)cc1	n	n	n	n	6.3µM
CC(=O)Oc1c(I)cc(I)cc1C(=O)Nc1ccc(Cl)cc1	13µM	-99	u	u	u
Cc1c(C(=O)NCCSCc2cccc(C(F)(F)F)c2)cnn1-c1ccc(Cl)cc1	u	n	n	u	u
COc1cccc(-c2cc3nc4c(c(N5CCC6(CC5)OCCO6)n3n2)CCC4)c1	x	n	n	x	15.8µM
COC(=O)CC1C2(C)CC34OC5(C)O[C@@]6(C7/C(=C(/O)C(C)C)C(=O)OC(c8ccoc8)[C@]7(C)C(OC(C)=O)C(OC(C)=O)[C@]6(O5)[C@@]13C)C(OC(C)=O)[C@]4(O)C2OC(=O)C(C)C (stereo partly drawn)	x	x	n	x	x
CCCC(=O)Nc1cccc(NC(=O)c2ccc([N+](=O)[O-])cc2Cl)c1	n	u	n	n	7.9µM
CCC[C@H]1COCCS(=O)(=O)N1Cc1ccccc1F	x	n	n	x	n
Cc1ccc(-c2nn(C)c(=O)c3ccccc23)cc1CNC(=O)c1ccccc1	11µM	n	n	u	n
CCOc1ccc(OCCC(=O)N(CCC2=CCCCC2)c2c(N)n(Cc3ccccc3)c(=O)[nH]c2=O)cc1	u	n	n	n	u
COC(=O)[C@@H]1CCCN1C(=O)c1c(OC)cc(=O)n2c1CCN(Cc1ccc3cccnc3c1)CC2	x	x	n	x	x
CC(=O)N1CCN(C(=O)c2ccc(Oc3ccccc3)cc2)CC1	n	u	n	n	n
CCOC(=O)/C=c1\s/c(=C(/C#N)C(=O)OCC)n(-c2ccccc2)c1=O	x	x	x	n	x
CCOC(=O)C(C)Oc1cccc2c(=O)n(CC(=O)Nc3ccc(OC)cc3)ccc12 (stereo not drawn)	x	n	n	x	x
COc1ccc(C(=O)Nc2ccc(NC(=O)c3cccs3)cc2)cc1OC	n	n	n	x	x
CSc1ccc2c(c1)N(CCC1CCCCN1C)c1ccccc1S2 (stereo not drawn)	5.2µM	u	n	10µM	u
CC(=O)N1CCc2cc(NC(=O)C3(C)CCN3Cc3ccccc3Cl)ccc21 (stereo not drawn)	x	-78	n	x	x
Cc1ccc(C)n1Cc1ccc(C(=O)O)cc1	n	x	n	9.2µM	n
COc1ccc(S(=O)(=O)N2CCC3(CC2)OCCN3S(=O)(=O)c2cccs2)cc1OC	n	n	n	n	u
SMILES	LASV entry inh	HCMV antiviral	FMDV inh	MARV entry inh	HCV inhibitor
O=C(Nc1ccc(-c2csc(-c3ccccc3)n2)cc1)c1ccccc1	u	-101	n	u	u
Cc1ccc(-c2nc(NC(=O)c3nn(C)cc3[N+](=O)[O-])sc2C)cc1C	4µM	-107	13µM	u	u
Cc1ccc(C)c(CN2C(=O)c3ccccc3S(=O)(=O)c3ccc(C(=O)N4CCN(c5ccccc5F)CC4)cc32)c1	n	u	n	u	x
O=C(Nc1cccc([N+](=O)[O-])c1)c1ccc2ccccc2c1O	u	-80	n	u	u
Oc1c(N=Nc2nn[nH]n2)ccc2ccccc12	x	-85	u	x	x
O=S1(=O)CCOC[C@H](Cc2ccccc2)N1Cc1cccc(F)c1	x	n	n	x	n
CCCc1nc(SCC(=O)N2CCc3ccccc32)c2c(=O)n(C)c(=O)n(C)c2n1	x	x	x	n	n
CCOC(=O)C(C)Oc1cccc2c(=O)n(CC(=O)NCCc3ccccc3)ccc12 (stereo not drawn)	x	n	n	x	n
Cc1nc(N2CCN(C(=O)c3ccc(Cl)cc3)CC2)c(C#N)c2c1COC(C)(C)C2	u	n	u	u	u
Cc1cc(F)ccc1N1CCC(N2CCN(CCC(C)C)C(CCO)C2)CC1 (stereo not drawn)	u	n	n	u	10µM
COc1ccccc1N1CCN(C(=O)CCCn2c(=S)[nH]c3ccccc3c2=O)CC1	x	n	25.1µM	x	x
O=C(Nc1ccccc1N1CCN(C(=O)c2ccccc2)CC1)c1ccc([N+](=O)[O-])o1	n	u	n	u	u
COC(=O)C1OC(=O)C2OC23[C@]2(C)C(OC(C)=O)CC4C(C)(C)C(=O)CC[C@]4(C)C2CC[C@@]13C (stereo partly drawn)	x	x	n	x	x
O=C(NCC1COc2ccccc2O1)c1ccc(Cl)c(S(=O)(=O)N2CCCC2)c1 (stereo not drawn)	x	-68.7	n	x	u
COc1ccc2c3n(nc2c1)C(C)CN=C3c1ccc(Cl)cc1 (stereo not drawn)	x	n	x	x	x
CCOC(=O)C(C)Oc1cccc2c(=O)n(CC(=O)NCc3ccc(F)cc3)ccc12 (stereo not drawn)	x	-64.7	n	x	n
O=C1N[C@@H](Cc2ccccc2)COC(=O)[C@@H](Cc2ccc(F)cc2)C/C=C\C[C@@H]1CC(=O)N(CCO)Cc1ccccc1	x	-96	u	x	u
COc1ccc(OCc2ccc(C(=O)NN)cc2)cc1	n	n	n	n	n
CCOc1ccc(-c2cccc(NC(=O)c3ccco3)c2)nn1	n	n	n	n	n
CC(=O)C(=Cc1ccc(-c2ccccc2)cc1)C(=O)c1ccccc1	x	n	22µM	x	x
O=C1CCc2ccc(OCCCCN3CCN(c4cccc(Cl)c4Cl)CC3)cc2N1	x	n	20µM	x	n
Cc1nn(-c2ccccc2)c(-n2cccc2)c1C(=O)NCc1ccccc1Cl	n	n	u	u	x
CN(C)CCCNc1oc(/C=C/c2ccc(F)cc2)nc1C#N	u	u	n	u	x
O=C(Nc1ccccc1-c1nc2ccccc2[nH]1)c1ccc(S(=O)(=O)N2CCCCC2)cc1	n	n	n	n	n
Cc1ccc2c(c1)N(C(=O)CCC(=O)N1CCN(c3ccccn3)CC1)CCO2	x	n	n	x	n
SMILES	LASV entry inh	HCMV antiviral	FMDV inh	MARV entry inh	HCV inhibitor
CC(C)Cc1nc(N2CCOCC2)c(C#N)c2c1COC(C)(C)C2	n	n	u	u	u
CN(C)S(=O)(=O)N1CCC(Oc2cccc(C(=O)NC3CCCCC3)c2)CC1	u	u	u	n	5.62µM
Cn1nc(NC(=O)CC23CC4CC(CC(C4)C2)C3)c2c(F)cccc21	x	n	n	x	n
Cc1nc(OCc2ccccc2)c2ccccc2n1	u	n	u	u	u
COC(=O)c1ccc(NC(=O)CSc2nncn2-c2ccccn2)cc1	n	-71.8	n	n	n
CN(C)CC(CCCCC(CN(C)C)C(=O)c1ccccc1)C(=O)c1ccccc1 (stereo not drawn)	x	u	u	x	8.91µM
Cc1nc2ccccc2n1Cc1ccccc1	x	n	n	x	u
CC(C)Oc1cccc(C(=O)C2CCCN(Cc3cccn3-c3cccnc3)C2)c1 (stereo not drawn)	x	n	n	x	11.2µM
